Results taken from PubChem BioAssay (NCATS).
Values joined by “and” are separate entries in the source; they are usually repeats but may differ in a detail not shown here. Equal entries are not always repeated. Records with an inconclusive call do not appear. Entries that show only a call come without a potency. Values without a mark were called inactive. Active and inactive are the calls of the source. Calls follow the shape of the dose curve; as a rule, active = well fitted curve in the direction sought with a large enough effect; inconclusive = small, poorly fitted or top-dose-only effect, or another doubt; inactive = no such curve, though single readings can be large; an effect the other way counts as inactive or inconclusive.

Experiments:
[1] = biological target: Cytochrome P450 3A7 (Homo sapiens) (UniProt P24462); assay: Cytochrome P450 family 3 subfamily A member 7 (CYP3A7) small molecule antagonists: luciferase biochemical qHTS assay (AID 1963596); settings: P450-Glo CYP3A7 enzyme luminescence, 1 h; series mostly up to 57.4 µM; also: nearly all actives have a fitted effect of over 40% in size
Chain of Cytochrome P450 3A7 (Homo sapiens) (P24462 whole entry, looked up): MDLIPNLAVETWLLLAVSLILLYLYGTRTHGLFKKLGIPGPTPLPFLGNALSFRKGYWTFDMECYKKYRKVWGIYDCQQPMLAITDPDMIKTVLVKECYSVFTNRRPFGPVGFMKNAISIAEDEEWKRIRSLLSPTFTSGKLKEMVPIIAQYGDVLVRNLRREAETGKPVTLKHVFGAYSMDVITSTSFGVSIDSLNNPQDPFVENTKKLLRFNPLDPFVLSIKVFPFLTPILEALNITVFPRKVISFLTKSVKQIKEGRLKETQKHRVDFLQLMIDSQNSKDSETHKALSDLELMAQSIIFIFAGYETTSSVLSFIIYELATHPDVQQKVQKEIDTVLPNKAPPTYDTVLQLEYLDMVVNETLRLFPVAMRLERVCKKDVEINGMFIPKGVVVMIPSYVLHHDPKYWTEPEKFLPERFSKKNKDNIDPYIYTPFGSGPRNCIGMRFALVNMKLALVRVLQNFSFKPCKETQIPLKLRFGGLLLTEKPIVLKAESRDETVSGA
In short: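 Luminescence from luciferin released by CYP3A7 from a proluciferin substrate, read 20 min after detection reagent. Compound and enzyme-substrate mix sat 10 min before NADPH regeneration solution; reaction ran 1 h at room temperature.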

[2] = Cellular viability qHTS for adrenocortical cancer (ACC) cell line SW-13 (AID 1963989); settings: SW-13 ACC cells viability, CellTiter-Glo, 48 h; activity (max response): active compounds read low;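 also: cells grown in serum-free medium with ITS supplement; nearly all actives have a fitted effect of over 65% in size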
In short: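 Compound titrations (up to 46 uM final, in DMSO) were applied to SW-13 cells for 48 h at 37C/5% CO2. Reading used CellTiter-Glo after 20 min at room temperature; fitted curves yielded IC50 and efficacy.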

[3] = Quantitative highthroughput screen to assess conditional lethalithy of NOMO1 cells grown in RPMI1640 with untreated serum (RPMI+s) (AID 1963876); settings: NOMO1 AML cells in RPMI+serum, CellTiter-Glo viability, 48 h; series mostly up to 45.8 µM; also: nearly all actives have a fitted effect of over 35% in size; also: potency is read from the fitted curve at half-maximal effect
In short: (§1)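 Each medium arm—HPLM with 10% dialyzed FBS, or RPMI1640 with 5 mM glucose and 10% untreated or dialyzed FBS—was screened against an 11-point, 3-fold compound titration for 48 h at 37 °C, with CellTiter-Glo luminescence as endpoint.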

[4] = Quantitative highthroughput screen to assess conditional lethalithy of NOMO1 cells grown in Human Plasma-Like Medium with dialyzed fetal bovine serum (HPLM+ds) (AID 1963878); settings: NOMO1 AML cells in HPLM+ds, CellTiter-Glo viability, 48 h; series mostly up to 45.8 µM; also: nearly all actives have a fitted effect of over 35% in size; also: potency is read from the fitted curve at half-maximal effect
In short: as §1

[5] = Quantitative highthroughput screen to assess conditional lethalithy of P12 Ichikawa cells grown in Human Plasma-Like Medium with dialyzed fetal bovine serum (HPLM+ds) (AID 1963879); settings: ATP luminescence, 48 h; Potency: viability; series mostly up to 45.8 µM; also: nearly all actives have a fitted effect of over 35% in size; also: potency is read from the fitted curve at half-maximal effect
In short: as §1

[6] = Quantitative highthroughput screen to assess conditional lethalithy of P12 Ichikawa cells grown in RPMI1640 with dialyzed fetal bovine serum (RPMI+ds) (AID 1963880); settings: ATP luminescence, 48 h; Potency: P12-Ichikawa viability; series mostly up to 45.8 µM; also: nearly all actives have a fitted effect of over 35% in size; also: potency is read from the fitted curve at half-maximal effect
In short: as §1

[7] = Quantitative highthroughput screen to assess conditional lethalithy of P12 Ichikawa cells grown in RPMI1640 with untreated serum (RPMI+s) (AID 1963881); settings: ATP luminescence, 48 h; Potency: viability; series mostly up to 45.8 µM; also: nearly all actives have a fitted effect of over 35% in size; also: potency is read from the fitted curve at half-maximal effect
In short: as §1

[8] = Quantitative highthroughput screen to assess conditional lethalithy of SEM cells grown in Human Plasma-Like Medium with dialyzed fetal bovine serum (HPLM+ds) (AID 1963882); settings: SEM B-ALL cells in HPLM+ds, CellTiter-Glo viability, 48 h; series mostly up to 45.8 µM; also: nearly all actives have a fitted effect of over 35% in size; also: potency is read from the fitted curve at half-maximal effect
In short: as §1

[9] = Quantitative highthroughput screen to assess conditional lethalithy of SEM cells grown in RPMI1640 with unreated serum (RPMI+s) (AID 1963883); settings: SEM B-ALL cells, CellTiter-Glo viability, 48 h; series mostly up to 45.8 µM; also: nearly all actives have a fitted effect of over 35% in size; also: potency is read from the fitted curve at half-maximal effect
In short: as §1

[10] = Quantitative highthroughput screen to assess conditional lethalithy of SEM cells grown in RPMI1640 with dialyzed fetal bovine serum (RPMI+ds) (AID 1963884); settings: SEM B-ALL cells, RPMI+dialyzed FBS, CellTiter-Glo viability, 48 h; series mostly up to 45.8 µM; also: nearly all actives have a fitted effect of over 35% in size; also: potency is read from the fitted curve at half-maximal effect
In short: as §1

[11] = Cellular viability qHTS for adrenocortical cancer (ACC) cell line NCI-H295R (AID 1963990); settings: CellTiter-Glo ATP luminescence, 48 h; series mostly up to 46.1 µM; also: nearly all actives have a fitted effect of over 60% in size
In short: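 Readout: CellTiter-Glo luminescence, 20 min RT. Exposure: 48 h, 37C/5% CO2. Cells: NCI-H295R, ITS-DMEM serum-free. Range: up to 46 uM. Analysis: 4PL fit, IC50 plus efficacy.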

[12] = Quantitative highthroughput screen to assess conditional lethalithy of NOMO1 cells grown in RPMI1640 with dialyzed fetal bovine serum (RPMI+ds) (AID 1963877); settings: NOMO1 in RPMI+dialyzed FBS viability, ATP luminescence, 48 h; series mostly up to 45.8 µM; also: nearly all actives have a fitted effect of over 30% in size
In short: as §1

In the case of `CN1CCN(c2c(F)cc3c(=O)c(C(=O)O)cn4c3c2SCC4)CC1`, the Potency [1] is reported as “inactive” and the activity (max response) [2] is reported as -3.92%.

For `N[C@@H](C(=O)N[C@@H]1C(=O)N2C(C(=O)O)=C(Cl)CS[C@H]12)c1ccccc1`, the activity change, negative = inhibition [1] was -8.83% [at 11.5 µM], the Potency [3] was “inactive” and the Potency [4] was “inactive”. The Potency [5] was “inactive”, the Potency [6] was “inactive” and the Potency [7] was “inactive”. The Potency [8] was “inactive”, the Potency [9] was “inactive” and the Potency [10] was “inactive”. For the same molecule, the activity (max response) [2] was 7.53% and the activity change, negative = viability loss [11] was -18.4% [at 9.17 µM].

With `C[C@@H]1CCO[C@H]2Cn3cc(C(=O)NCc4ccc(F)cc4F)c(=O)c(O)c3C(=O)N12` the Potency [1] was “inactive”, the Potency [3] was “inactive” and the Potency [12] was “inactive”. The Potency [4] was “inactive”, the Potency [5] was “inactive” and the Potency [6] was “inactive”. The Potency [8] was “inactive” and the Potency [10] was “inactive”.

In the case of `CCCCc1nc2cc(C=CC(=O)NO)ccc2n1CCN(CC)CC`, the Potency [1] is reported as “inactive”, the Potency [3] is reported as 4180 nM (active) and the Potency [4] is reported as 4690 nM (active). The Potency [5] was 2640 nM (active), the Potency [6] was 2960 nM (active) and the Potency [7] was 2960 nM (active). For the same molecule, the Potency [8] was 1870 nM (active), the Potency [9] was 2090 nM (active) and the Potency [10] was 2090 nM (active).

For `CC(=O)N[C@H]1[C@H]([C@H](O)[C@H](O)CO)OC(C(=O)O)=C[C@@H]1N=C(N)N`, the Potency [1] was “inactive” and the activity (max response) [2] was -7.79%.

In the case of `O=c1c(O)c(-c2ccc(O)cc2O)oc2cc(O)cc(O)c12`, the Potency [1] is reported as “inactive”, the Potency [3] is reported as “inactive” and the Potency [12] is reported as “inactive”. The activity (max response) [2] was 14.7% and the Potency [11] was “inactive”.

In the case of `CC(S)C(=O)NCC(=O)O` (stereo unspecified), the Potency [1] is reported as “inactive”, the Potency [3] is reported as “inactive” and the Potency [12] is reported as “inactive”. For the same molecule, the Potency [5] was “inactive”, the Potency [7] was “inactive” and the activity (max response) [2] was 6.56% and -5.95%. For the same molecule, the Potency [11] was “inactive”.

In the case of `CCNC(=O)Nc1ccc2ncc(Nc3ccc(C)cc3)nc2n1`, the Potency [1] is reported as “inactive”, the Potency [6] is reported as “inactive” and the Potency [7] is reported as “inactive”.

For `CC(=O)Nc1ccc(OCC(O)CNC(C)C)cc1` (stereo unspecified), the Potency [1] was “inactive” and the activity (max response) [2] was 9.26%.

For `CS(=O)(=O)c1ccc([C@@H](O)[C@@H](CO)NC(=O)C(Cl)Cl)cc1`, the Potency [1] was “inactive”, the Potency [3] was “inactive” and the Potency [12] was “inactive”. For the same molecule, the Potency [4] was “inactive”, the Potency [5] was “inactive” and the activity (max response) [2] was -8.84%.

For `COc1ccc(CCN2CCN(CCCc3ccccc3)CC2)cc1OC`, the Potency [1] was “inactive”, the Potency [3] was “inactive” and the Potency [4] was “inactive”. The Potency [5] was “inactive”, the Potency [6] was “inactive” and the Potency [7] was “inactive”. For the same molecule, the Potency [8] was “inactive”, the Potency [9] was “inactive” and the activity (max response) [2] was -13%. For the same molecule, the Potency [11] was “inactive”.

For `N#C[C@H]1C[C@H]2C[C@@H]2N1C(=O)[C@@H](N)C12CC3CC(CC(O)(C3)C1)C2`, the Potency [1] was “inactive”, the Potency [4] was 10500 nM (active) and the Potency [5] was “inactive”. For the same molecule, the Potency [6] was “inactive”, the Potency [7] was “inactive” and the Potency [10] was “inactive”. For the same molecule, the activity (max response) [2] was 11.7% and the Potency [11] was “inactive”.

With `Nc1ncnc(Nc2ccccc2)n1` the Potency [1] was “inactive”, the activity (max response) [2] was 3.3% and the Potency [11] was “inactive”.

With `CCCCNC(=O)NS(=O)(=O)c1ccc(N)cc1` the Potency [1] was “inactive”, the activity (max response) [2] was 0.545% and the Potency [11] was “inactive”.

In the case of `CN1CCC(N(Cc2cccs2)c2ccccc2)CC1`, the Potency [1] is reported as “inactive”, the activity (max response) [2] is reported as 6.02% and the Potency [11] is reported as “inactive”.

With `NS(=O)(=O)c1ccc(N2CCCCS2(=O)=O)cc1` the Potency [1] was “inactive” and the Potency [11] was “inactive”.

With `CCN(CC)S(=O)(=O)c1ccc(C(=O)O)cc1` the Potency [1] was “inactive”, the activity (max response) [2] was -2.24% and the Potency [11] was “inactive”.

With `CC(C)(C)NCC(O)COc1ccc(NC(=O)NC2CCCCC2)cc1` (stereo unspecified) the Potency [1] was “inactive”, the activity (max response) [2] was 5.25% and the Potency [11] was “inactive”.

With `CN(C)C(=O)Nc1ccc(Cl)c(Cl)c1` the Potency [1] was “inactive”, the activity (max response) [2] was -2.09% and the Potency [11] was “inactive”.

In the case of `NCCO`, the Potency [1] is reported as “inactive”, the activity (max response) [2] is reported as 7.88% and the Potency [11] is reported as “inactive”.

For `Cc1ccc(S(=O)(=O)NC(=O)NC2CCCC2)cc1`, the Potency [1] was “inactive”, the activity (max response) [2] was 10.7% and the Potency [11] was “inactive”.

For `CC1(C)S[C@@H]2[C@H](NC(=O)C(c3ccccc3)S(=O)(=O)O)C(=O)N2[C@H]1C(=O)O` (stereo partly specified), the Potency [1] was “inactive”, the activity (max response) [2] was 8.35% and the Potency [11] was “inactive”.

With `CCOc1ccccc1C(N)=O` the Potency [1] was “inactive”, the activity (max response) [2] was 2.11% and the Potency [11] was “inactive”.

With `CO[C@@]1(NC(=O)Cc2cccs2)C(=O)N2C(C(=O)O)=C(COC(N)=O)CS[C@@H]21` the Potency [1] was “inactive”, the activity (max response) [2] was 12.4% and the Potency [11] was “inactive”.

In the case of `Brc1ccccc1-c1ccccc1`, the Potency [1] is reported as “inactive”, the activity (max response) [2] is reported as 7.98% and the Potency [11] is reported as “inactive”.

For `C[C@H]1O[C@@H](n2cc(F)c(=O)[nH]c2=O)[C@H](O)[C@@H]1O`, the Potency [1] was “inactive”, the activity (max response) [2] was -3.76% and -5.78% and the Potency [11] was “inactive”.

In the case of `CCOC(=O)C(C#N)=C(c1ccccc1)c1ccccc1`, the Potency [1] is reported as “inactive”, the activity (max response) [2] is reported as -5.89% and the Potency [11] is reported as “inactive”.

In the case of `Cc1c(N(C)CS(=O)(=O)O)c(=O)n(-c2ccccc2)n1C`, the Potency [1] is reported as “inactive”, the activity (max response) [2] is reported as 3.83% and the Potency [11] is reported as “inactive”.

With `CCOC(N)=O` the Potency [1] was “inactive”, the activity (max response) [2] was 11.5% and the Potency [11] was “inactive”.

With `O=C(CCCCC(=O)Nc1c(I)cc(I)c(C(=O)O)c1I)Nc1c(I)cc(I)c(C(=O)O)c1I` the Potency [1] was “inactive”, the activity (max response) [2] was 10.3% and the Potency [11] was “inactive”.
